Data from PubChem BioAssay (NCI).
Compounds without any hit were thinned out: in the full panel of roughly 83,000, 20% have a hit.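 Activity criterion: percent growth below 10, measured after cells in 96-well plates were exposed to a single compound concentration for 48 hours.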 The source made the active and inactive calls.

Tests used:
Assay in all cases: NCI-60 one-dose screen, 48 h (100 = growth as untreated, 0 = no growth, -100 = all killed)
Details in all cases: 10 µM unless noted
DU-145 prostate = tested on: DU-145 prostate
K-562 leukemia = tested on: K-562 leukemia
MALME-3M melanoma = tested on: MALME-3M melanoma
MDA-MB-231 breast = tested on: MDA-MB-231 breast
RXF 393 renal = tested on: RXF 393 renal
SF-268 CNS = tested on: SF-268 CNS
SF-295 CNS = tested on: SF-295 CNS
SF-539 CNS = tested on: SF-539 CNS
UACC-257 melanoma = tested on: UACC-257 melanoma
M14 melanoma = tested on: M14 melanoma

Measured: growth

C=C1C(=O)O[C@H]2[C@H]1CC/C(COC(=O)CSCCSCC(=O)OC/C1=C/CC[C@@]3(C)O[C@H]3[C@H]3OC(=O)C(=C)[C@@H]3CC1)=C\CC[C@@]1(C)O[C@@H]21
inactive: DU-145 prostate 32.3% | SF-268 CNS 16.7% | SF-295 CNS 67.2% | UACC-257 melanoma 49.9%
active: K-562 leukemia 1.81% | MALME-3M melanoma -8.71% | MDA-MB-231 breast -37.2% | RXF 393 renal -85.1% | SF-539 CNS 1.67% | M14 melanoma 3.06%

COC(C(=O)[C@@H](O)[C@@H](C)O)[C@@H]1Cc2cc3cc(O[C@H]4C[C@@H](O[C@H]5C[C@@H](O)[C@H](O)C(C)O5)[C@H](O)C(C)O4)cc(O)c3c(O)c2C(=O)[C@H]1O[C@H]1C[C@@H](O[C@H]2C[C@@H](O[C@H]3C[C@@H](OC)[C@H](O)C(C)O3)[C@@H](O)C(C)O2)[C@H](O)C(C)O1 (stereo not given in full)
inactive: DU-145 prostate 53.5% | K-562 leukemia 38.6% | MALME-3M melanoma 25.8% | MDA-MB-231 breast 43.2% | RXF 393 renal 27.6% | SF-268 CNS 49.9% | SF-295 CNS 30.7% | SF-539 CNS 38.1% | UACC-257 melanoma 19.9% | M14 melanoma 57.2%

Cn1cc(-c2csc(-c3ccc(Cl)cc3)n2)c2cccnc21
active: DU-145 prostate -70.5% [100 µM] | K-562 leukemia 3.35% [100 µM] | MALME-3M melanoma -9.47% [100 µM] | MDA-MB-231 breast -46.5% [100 µM] | RXF 393 renal -7.46% [100 µM] | SF-268 CNS -33.6% [100 µM] | SF-295 CNS -20.3% [100 µM] | SF-539 CNS -63.8% [100 µM] | UACC-257 melanoma -35.6% [100 µM] | M14 melanoma -62.3% [100 µM]

Cn1cc(-c2csc(-c3c[nH]c4ccc(Br)cc34)n2)c2cnccc21
active: DU-145 prostate -91.7% | K-562 leukemia -53.8% | MALME-3M melanoma -88.7% | MDA-MB-231 breast -81.4% | RXF 393 renal -94.9% | SF-268 CNS -75.5% | SF-295 CNS -86.6% | SF-539 CNS -96.4% | UACC-257 melanoma -50.2% | M14 melanoma -81.7%

CCCCC(=O)Nc1ncc(Cc2ccc(Cl)cc2)s1
inactive: DU-145 prostate 89% | K-562 leukemia 37.5% | MALME-3M melanoma 81.3% | MDA-MB-231 breast 62.3% | RXF 393 renal 56.4% | SF-268 CNS 79.6% | SF-295 CNS 74.6% | SF-539 CNS 73.5% | UACC-257 melanoma 80.7% | M14 melanoma 61.1%

C=C(C)[C@@H]1CC[C@]2(C(=O)O)CC[C@]3(C)[C@H](CC[C@@H]4[C@@]5(C)C[C@@H](Cc6cn(CCO[C@@H]7O[C@H](COC(C)=O)[C@H](OC(C)=O)[C@H](OC(C)=O)[C@H]7OC(C)=O)nn6)[C@H](O)C(C)(C)[C@@H]5CC[C@]43C)[C@@H]12
inactive: DU-145 prostate 81.8% | K-562 leukemia 53% | MALME-3M melanoma 77.7% | MDA-MB-231 breast 48.1% | RXF 393 renal 77.5% | SF-268 CNS 61.2% | SF-295 CNS 76.7% | SF-539 CNS 79.3% | UACC-257 melanoma 61.9% | M14 melanoma 81.2%

Cn1c(O)c(C=NCCN=Cc2c(O)n(C)c(=O)n(C)c2=O)c(=O)n(C)c1=O
inactive: DU-145 prostate 110% | K-562 leukemia 34.5% | MALME-3M melanoma 90.4% | MDA-MB-231 breast 101% | RXF 393 renal 111% | SF-268 CNS 105% | SF-295 CNS 101% | SF-539 CNS 93.9% | UACC-257 melanoma 101% | M14 melanoma 102%

O=C(Cn1cc(CN2C(=O)c3ccccc3S2(=O)=O)nn1)Nc1nc2ccccc2s1
inactive: DU-145 prostate 108% | K-562 leukemia 101% | MALME-3M melanoma 95% | MDA-MB-231 breast 108% | RXF 393 renal 117% | SF-268 CNS 97.3% | SF-295 CNS 101% | SF-539 CNS 98.4% | UACC-257 melanoma 101% | M14 melanoma 103%

CCOC(=O)c1c(C)c2c(n1C)CSc1cc(C(=O)c3ccccc3)c(=O)[nH]c1-2
inactive: DU-145 prostate 100% [100 µM] | K-562 leukemia 102% [100 µM] | MALME-3M melanoma 90.8% [100 µM] | MDA-MB-231 breast 87.1% [100 µM] | RXF 393 renal 134% [100 µM] | SF-268 CNS 90.8% [100 µM] | SF-295 CNS 103% [100 µM] | SF-539 CNS 94.7% [100 µM] | UACC-257 melanoma 120% [100 µM] | M14 melanoma 108% [100 µM]

Brc1c2c(c(Br)c3ccccc13)CCCC2
inactive: DU-145 prostate 110% | K-562 leukemia 94.7% | MALME-3M melanoma 108% | MDA-MB-231 breast 91% | RXF 393 renal 101% | SF-268 CNS 104% | SF-295 CNS 101% | SF-539 CNS 102% | UACC-257 melanoma 89.8% | M14 melanoma 99.1%

O=S(=O)(NCCNc1cc(-c2c(-c3cccc(O)c3)nc3sccn23)ccn1)c1ccc(C(F)(F)F)cc1
inactive: DU-145 prostate 43.1% | K-562 leukemia 22.8% | MALME-3M melanoma 57.8% | MDA-MB-231 breast 53.2% | RXF 393 renal 42.1% | SF-268 CNS 34.9% | SF-295 CNS 31.2% | SF-539 CNS 62.3% | UACC-257 melanoma 51.8% | M14 melanoma 36.9%

OCCOCCN(Cc1ccccn1)Cc1cc(I)cc(I)c1O
inactive: DU-145 prostate 87.8% | K-562 leukemia 107% | MALME-3M melanoma 87.8% | MDA-MB-231 breast 96% | RXF 393 renal 81.1% | SF-268 CNS 81.4% | SF-295 CNS 59.3% | SF-539 CNS 90.8% | UACC-257 melanoma 104% | M14 melanoma 81.1%

N=C(N)c1ccc(-c2ccc(-c3ccc(Cl)cc3)s2)nc1
active: DU-145 prostate -94.8% | K-562 leukemia -45.1% | MDA-MB-231 breast -47% | SF-539 CNS -55.2%
inactive: MALME-3M melanoma 87.3% | RXF 393 renal 60.1% | SF-268 CNS 57.6% | SF-295 CNS 27.1% | UACC-257 melanoma 82.3% | M14 melanoma 17.9%

N#Cc1cccc(NC(=O)c2oc3ccccc3c2-c2cnn(-c3ccccc3)c2)c1
active: K-562 leukemia 4.93% [50 µM]
inactive: DU-145 prostate 105% [50 µM] | MALME-3M melanoma 101% [50 µM] | MDA-MB-231 breast 82.7% [50 µM] | RXF 393 renal 75.7% [50 µM] | SF-268 CNS 92.4% [50 µM] | SF-295 CNS 74% [50 µM] | SF-539 CNS 81.5% [50 µM] | UACC-257 melanoma 94.7% [50 µM] | M14 melanoma 84% [50 µM]

CCCCNc1ccc(C#N)c(OCCN(CC)CC)c1
inactive: DU-145 prostate 113% | K-562 leukemia 86% | MALME-3M melanoma 109% | MDA-MB-231 breast 99.3% | RXF 393 renal 103% | SF-268 CNS 103% | SF-295 CNS 107% | SF-539 CNS 111% | UACC-257 melanoma 114% | M14 melanoma 104%

CCOC(=O)C(=Cc1cccc(Cl)c1)C(=O)OCC
inactive: DU-145 prostate 28% | SF-268 CNS 26.4% | SF-295 CNS 77.2% | UACC-257 melanoma 26.1% | M14 melanoma 11.9%
active: K-562 leukemia -11.1% | MALME-3M melanoma -27.5% | MDA-MB-231 breast 1.37% | RXF 393 renal -27.8% | SF-539 CNS 9.28%

O=Nc1c(-c2c(O)[nH]c3ncccc23)[nH]c2ccccc12
inactive: DU-145 prostate 62.2% | K-562 leukemia 53.3% | MALME-3M melanoma 91% | MDA-MB-231 breast 78.6% | RXF 393 renal 29.4% | SF-268 CNS 66.2% | SF-295 CNS 94.9% | SF-539 CNS 50.3% | UACC-257 melanoma 92.6% | M14 melanoma 56.4%

N#C/C(=C\c1ccc(Br)cc1)n1nnc2ccc(F)cc21
active: K-562 leukemia 3.46% | MALME-3M melanoma -22.6% | MDA-MB-231 breast -11.4% | RXF 393 renal -41% | SF-539 CNS -24.3% | UACC-257 melanoma 6.2% | M14 melanoma -42.3%
inactive: DU-145 prostate 15.3% | SF-268 CNS 42.5% | SF-295 CNS 44%

C1=C(N2CCCC2)CCC1
inactive: DU-145 prostate 108% | K-562 leukemia 120% | MALME-3M melanoma 100% | MDA-MB-231 breast 98.8% | RXF 393 renal 93.1% | SF-268 CNS 107% | SF-295 CNS 104% | SF-539 CNS 87.4% | UACC-257 melanoma 89.8% | M14 melanoma 96.2%

CCn1cc(C(=O)N/N=C/c2cccs2)c(=O)c2cc(F)c(N3CCNC(C)C3)c(F)c21 (stereo not given)
inactive: DU-145 prostate 48.3% | MDA-MB-231 breast 41% | RXF 393 renal 16.2% | SF-268 CNS 79.1% | SF-295 CNS 85.3% | SF-539 CNS 84.2% | UACC-257 melanoma 108% | M14 melanoma 49.4%
active: K-562 leukemia -39% | MALME-3M melanoma -36.7%

COC(=O)[C@H]1CCCN1C[C@@H](O)CN1C(=O)/C(=C\c2cc(OC)c(OC)c(OC)c2)c2ccccc21
inactive: DU-145 prostate 99.6% | K-562 leukemia 81.4% | MALME-3M melanoma 100% | MDA-MB-231 breast 102% | RXF 393 renal 114% | SF-268 CNS 99.8% | SF-295 CNS 105% | SF-539 CNS 111% | UACC-257 melanoma 90.6% | M14 melanoma 97.3%

OB(O)c1cccc(-c2nc3ccc4[nH]ncc4c3c3c2CCCC3)c1
inactive: DU-145 prostate 50.3% | K-562 leukemia 52.6% | MALME-3M melanoma 120% | MDA-MB-231 breast 26.1% | RXF 393 renal 13.6% | SF-268 CNS 37.9% | SF-295 CNS 71.6% | SF-539 CNS 20.9% | UACC-257 melanoma 103% | M14 melanoma 64.8%

O=C(Nc1nn(-c2ccc(Cl)cc2Cl)nc1-c1ccccc1)c1ccccc1
inactive: DU-145 prostate 131% | K-562 leukemia 91.9% | MALME-3M melanoma 80.2% | MDA-MB-231 breast 98.3% | RXF 393 renal 111% | SF-268 CNS 107% | SF-295 CNS 56.9% | SF-539 CNS 121% | UACC-257 melanoma 106% | M14 melanoma 87.1%

N#C/C(=C\c1ccc2ccccc2c1)c1cc2ccccc2[nH]1
inactive: DU-145 prostate 59.5% | K-562 leukemia 19.4% | MALME-3M melanoma 45% | MDA-MB-231 breast 41.5% | RXF 393 renal 29.3% | SF-268 CNS 54.2% | SF-295 CNS 33% | SF-539 CNS 32.9% | UACC-257 melanoma 63.2% | M14 melanoma 18%

O=S(=O)(Nc1cc(Br)c(O)c2ccccc12)c1ccc(F)cc1
inactive: DU-145 prostate 81.2% | K-562 leukemia 28.7% | MALME-3M melanoma 62.2% | MDA-MB-231 breast 10.7% | RXF 393 renal 102% | SF-268 CNS 79.4% | SF-295 CNS 95% | SF-539 CNS 85.1% | UACC-257 melanoma 63.4% | M14 melanoma 96.7%

O=C(/C=C(/C=C/c1cccc2[nH]ccc12)OB(F)F)/C=C/c1cccc2[nH]ccc12
active: DU-145 prostate 2.94% | K-562 leukemia -2.54% | MALME-3M melanoma -26.9% | MDA-MB-231 breast -10.7% | RXF 393 renal -87.2% | SF-268 CNS 2.01% | SF-295 CNS -49.5% | SF-539 CNS -25.8% | UACC-257 melanoma -47.3% | M14 melanoma -34.2%
